Data from PubChem BioAssay (NCATS).
Results filed as inconclusive are left out. Where a call stands in place of a potency, no number is given. Activity calls are given as the source filed them. Unless noted, calls come from the whole dose curve; as a rule, active = well fitted curve in the direction sought with a large enough effect; inconclusive = small, poorly fitted or top-dose-only effect, or another doubt; inactive = no such curve, though single readings can be large; an effect the other way counts as inactive or inconclusive.

Experiments:
[1] = qHTS for Inhibitors of Cell Surface uPA Generation: Validation Assay (AID 493164);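 note: RAW 264.7 macrophage cells exposed to compound for 18 h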
Summary of the method: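 Compounds are titrated over seven points (2.45 nM–38.3 uM final) onto pre-plated RAW 264.7 cells and incubated for 18 h. Retained intracellular ATP, measured with ATP-Lite, indicates blocked lethal factor entry.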

[2] = target: Galactokinase (Homo sapiens) (UniProt P51570); assay: qHTS Validation Assay for Inhibitors of Human Galactokinase (GALK) (AID 493189)
Sequence of Galactokinase (Homo sapiens) (P51570 whole entry, looked up): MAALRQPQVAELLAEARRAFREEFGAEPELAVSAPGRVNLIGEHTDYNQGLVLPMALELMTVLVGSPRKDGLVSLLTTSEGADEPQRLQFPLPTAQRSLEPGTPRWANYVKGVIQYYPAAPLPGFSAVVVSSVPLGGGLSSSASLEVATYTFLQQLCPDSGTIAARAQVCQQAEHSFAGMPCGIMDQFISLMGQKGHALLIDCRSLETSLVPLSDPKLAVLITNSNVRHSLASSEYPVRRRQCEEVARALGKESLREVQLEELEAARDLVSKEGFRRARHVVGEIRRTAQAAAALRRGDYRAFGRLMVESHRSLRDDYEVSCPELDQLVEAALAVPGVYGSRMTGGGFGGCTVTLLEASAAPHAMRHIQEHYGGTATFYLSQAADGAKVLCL
Summary of the method: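 GALK (5 nM) with 35 uM ATP and 100 uM galactose in HEPES pH8.0, MgCl2, NaCl, DTT, BSA; 1 h at room temperature. Residual ATP read by Kinase-Glo Plus luminescence after 10 min.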

[3] = Validation screen for small molecules that induce DNA re-replication in SW480 colon adenocarcinoma cells (AID 504364)
Summary of the method: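 Hoechst-stained SW480 nuclei, imaged at 405 nm excitation after 48 hr compound exposure, were counted for elevated DNA content as the re-replication signal.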

[4] = target: Peptidyl-prolyl cis-trans isomerase NIMA-interacting 1 (Homo sapiens) (UniProt Q13526); assay: qHTS Validation Assay to Find Inhibitors of Pin1 (AID 504536; active = well fitted inhibition curve with a large enough effect in the polarisation, with a control signal flat, not every such curve was filed as active; the % refers to the polarisation)
Sequence of Peptidyl-prolyl cis-trans isomerase NIMA-interacting 1 (Homo sapiens) (Q13526 whole entry, looked up): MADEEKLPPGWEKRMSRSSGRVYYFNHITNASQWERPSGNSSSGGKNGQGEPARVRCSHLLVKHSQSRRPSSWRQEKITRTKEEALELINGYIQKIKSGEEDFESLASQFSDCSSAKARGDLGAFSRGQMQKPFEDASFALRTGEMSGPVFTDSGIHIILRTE
Summary of the method: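 Fluorescence polarization competition: compounds (titration) displace HiFluor-488-labeled Pin1-1b peptide from Pin1 (0.3 uM final) in pH 7.5 HEPES buffer with DTT, 10 min at room temperature; %Activity normalized to no-enzyme wells, curves fitted.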

[5] = target: Phosphoglycerate kinase, glycosomal (Trypanosoma brucei brucei) (UniProt P07378); assay: qHTS Validation Assay to Find Inhibitors of Phosphoglycerate Kinase (AID 504547)
Sequence of Phosphoglycerate kinase, glycosomal (Trypanosoma brucei brucei) (P07378 whole entry, looked up): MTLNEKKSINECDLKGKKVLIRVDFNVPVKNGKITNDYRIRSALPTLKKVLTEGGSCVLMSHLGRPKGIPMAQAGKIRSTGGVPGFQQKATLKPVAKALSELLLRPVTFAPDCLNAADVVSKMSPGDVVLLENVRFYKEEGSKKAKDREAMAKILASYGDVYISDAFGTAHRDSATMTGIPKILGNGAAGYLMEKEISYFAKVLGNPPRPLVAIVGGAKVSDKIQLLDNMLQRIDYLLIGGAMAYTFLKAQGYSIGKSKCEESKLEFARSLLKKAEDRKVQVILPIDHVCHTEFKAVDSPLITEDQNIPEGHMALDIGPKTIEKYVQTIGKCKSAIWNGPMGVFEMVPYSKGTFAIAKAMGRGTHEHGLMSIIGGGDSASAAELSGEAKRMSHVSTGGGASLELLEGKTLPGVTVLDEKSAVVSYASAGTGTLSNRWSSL
Summary of the method: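 In TEA buffer (100mM, pH 7.6) containing 5mM MgCl2 and 0.01% Tween-20, the GAPDH-coupled PGK reaction proceeded for 60 minutes at room temperature before a single luminescence reading using Kinase-Glo Plus.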

[6] = target: phosphoglycerate mutase (Leishmania major) (UniProt Q4Q090); assay: qHTS Validation Assay to Find Inhibitors of Phosphoglycerate Mutase (AID 504548); settings: Potency: inhibition qHTS;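 note: end-point luminescence from Kinase-GloPlus after the PGAM reaction; series mostly up to about 58 µM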
Sequence of phosphoglycerate mutase (Leishmania major) (Q4Q090 1-553): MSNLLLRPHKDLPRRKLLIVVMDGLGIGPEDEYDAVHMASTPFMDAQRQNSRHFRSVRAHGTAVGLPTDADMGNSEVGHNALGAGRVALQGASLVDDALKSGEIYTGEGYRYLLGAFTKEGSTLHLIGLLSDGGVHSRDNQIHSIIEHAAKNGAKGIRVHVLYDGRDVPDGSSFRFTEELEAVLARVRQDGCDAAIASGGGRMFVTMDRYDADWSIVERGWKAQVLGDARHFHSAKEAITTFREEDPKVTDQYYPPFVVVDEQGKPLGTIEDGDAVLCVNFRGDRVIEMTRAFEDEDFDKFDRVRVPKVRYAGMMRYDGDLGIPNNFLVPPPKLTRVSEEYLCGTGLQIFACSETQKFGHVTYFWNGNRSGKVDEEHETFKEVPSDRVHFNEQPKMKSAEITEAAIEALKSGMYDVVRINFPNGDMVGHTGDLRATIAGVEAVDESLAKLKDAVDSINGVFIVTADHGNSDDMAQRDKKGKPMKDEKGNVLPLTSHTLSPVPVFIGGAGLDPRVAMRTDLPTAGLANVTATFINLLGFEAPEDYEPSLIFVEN
Summary of the method: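 L. major PGAM (1.25nM final) was added to substrate buffer and pinned compound, incubated 45 minutes at room temperature, then Kinase-GloPlus added; luminescence read after 10 minutes. Buffer: 100 mM TEA pH 7.6, 5 mM MgCl2, 0.01% Tween-20.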

[7] = target: Ubiquitin carboxyl-terminal hydrolase 1 (Homo sapiens) (UniProt O94782); assay: Inhibitors of USP1/UAF1: Pilot qHTS (AID 504865); note: nearly all actives have a fitted effect of over 35% in size; note: potency is the fitted concentration of half-maximal effect
Sequence of Ubiquitin carboxyl-terminal hydrolase 1 (Homo sapiens) (O94782 whole entry, looked up): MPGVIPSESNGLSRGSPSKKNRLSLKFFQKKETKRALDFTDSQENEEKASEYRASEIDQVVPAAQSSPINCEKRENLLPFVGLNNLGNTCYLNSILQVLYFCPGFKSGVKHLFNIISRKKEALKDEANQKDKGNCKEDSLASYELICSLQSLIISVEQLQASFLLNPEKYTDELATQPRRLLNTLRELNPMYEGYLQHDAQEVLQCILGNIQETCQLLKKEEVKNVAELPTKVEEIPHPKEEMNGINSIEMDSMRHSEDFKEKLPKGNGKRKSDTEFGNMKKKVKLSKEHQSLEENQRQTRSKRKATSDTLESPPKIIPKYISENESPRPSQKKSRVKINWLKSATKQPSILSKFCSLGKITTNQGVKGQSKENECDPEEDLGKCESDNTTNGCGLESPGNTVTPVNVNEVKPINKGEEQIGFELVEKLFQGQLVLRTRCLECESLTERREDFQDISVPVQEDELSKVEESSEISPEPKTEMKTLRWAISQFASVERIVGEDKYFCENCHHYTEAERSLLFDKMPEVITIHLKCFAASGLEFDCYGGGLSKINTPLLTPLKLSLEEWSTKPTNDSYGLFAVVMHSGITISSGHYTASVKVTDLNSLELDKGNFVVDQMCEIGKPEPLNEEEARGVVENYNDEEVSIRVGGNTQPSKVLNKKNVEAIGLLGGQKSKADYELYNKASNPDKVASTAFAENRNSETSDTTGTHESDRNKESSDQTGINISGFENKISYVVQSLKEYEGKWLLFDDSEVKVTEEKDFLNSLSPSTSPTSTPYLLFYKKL
Summary of the method: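 USP1/UAF1 complex (1nM) preincubated with compound 15 min at room temperature, then Ub-Rho substrate (150nM final) added. Fluorescence read kinetically at 480/540 nm, 6 reads every 60 seconds. Buffer: 50mM HEPES pH 7.8, 0.5mM EDTA, 0.1 mg/ml BSA, 1mM TCEP, 0.01% Tween-20.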

[8] = qHTS for Inhibitors of ATXN expression: Validation (AID 588378); note: nearly all actives have a fitted effect of over 75% in size; note: potency is the fitted concentration of half-maximal effect
Summary of the method: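 Luminescence from an ATXN2-FFLuc reporter in HEK293 cells served as read-out after 24 h compound treatment at 37 degrees C; CellTiter-Fluor fluorescence was recorded first to assess viability.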

[9] = qHTS for Inhibitors of ATXN expression: Validation of Cytotoxic Assay (AID 588349)
Summary of the method: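 Toxicity of test compounds toward HEK293 cells is scored from cellular ATP content measured by CellTiter Glo. Cells receive titrated doses and incubate 72 hr at 37 degrees C beforehand.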

[10] = Nrf2 qHTS screen for inhibitors: Validation (AID 493153; active = well fitted inhibition curve with a large enough effect in the main read-out, with a control signal flat, not every such curve was filed as active); settings: Potency: luciferase luminescence; viability change: measured here: cytotoxicity max response
Summary of the method: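 In this counterscreened reporter format, each well gives two signals: CellTiter-Fluor fluorescence for cytotoxicity and ARE-luciferase luminescence for Nrf2 function. A549 ARE_Fluc cells in 5% FBS OPTI-MEM were exposed to compound titrations for 18-24 h.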

Row | Compound | outcome [1] | Potency [2] | Potency [3] | Potency [4] | Potency [5] | Potency [6] | Potency [7] | Potency [8] | Potency [9] | Potency [10] | viability change [10] [%]
1 | CC1CNCCN1S(=O)(=O)c1cccc2cnccc12 (stereo not drawn) | inactive | inactive | inactive | inactive | inactive | inactive | inactive | 22.4 µM (active) |  |  | 
2 | Cc1ccc2c(c1)C(N1CCN(C)CC1)=Nc1cccnc1N2 | inactive | inactive | inactive | inactive |  | inactive | inactive | inactive | inactive |  | 
3 | Cc1cc(Cn2cnc3c2C[C@@H](C(=O)O)N(C(=O)C(c2ccccc2)c2ccccc2)C3)ccc1N |  |  |  | inactive | inactive | inactive | inactive | inactive | inactive | inactive | 6.54
4 | N=S(=O)(O)Cc1noc2ccccc12 | inactive | inactive | inactive |  |  | inactive | inactive | inactive | inactive |  | 
5 | N#Cc1cc2nc(O)c(O)nc2cc1[N+](=O)[O-] | inactive | inactive | inactive | inactive |  | inactive | inactive | inactive | inactive |  | 
6 | CN1CCC2(CCN3CCc4c(oc5ccccc45)C3C2)N(C)C1=O (stereo not drawn) | inactive | inactive | inactive | inactive | inactive | inactive | inactive | inactive | inactive |  | 
7 | NC/C=C\C(=O)O | inactive | inactive | inactive | inactive | inactive | inactive | inactive | inactive | inactive |  | 
8 | CCCc1c(OCCCOc2ccc(OCC(=O)O)cc2)ccc(C(C)=O)c1O | inactive | inactive | inactive |  | inactive | inactive | 79.4 µM (active) | inactive | inactive |  | 
9 | O=C1Nc2ccc(I)cc2/C1=C/c1cc(Br)c(O)c(Br)c1 | inactive | inactive | inactive |  |  | inactive | 44.7 µM (active) | inactive |  |  | 
10 | N[C@@H](CCC(=O)N[C@H](CSN=O)C(=O)NCC(=O)O)C(=O)O | inactive | inactive |  | inactive | inactive | inactive | inactive | inactive |  |  | 
11 | CC(N)=O | inactive | inactive | inactive |  | inactive | inactive | inactive | inactive | inactive |  | 
12 | CC(C)C[C@H](NC(=O)C1OC1C(=O)O)C(=O)NCCCCN=C(N)N (stereo partly drawn) | inactive | inactive | inactive | inactive | inactive | inactive | inactive |  |  |  | 
13 | COc1ccc2c(c1)c(CC(=O)O)c(C)n2C(=O)c1ccccc1 | inactive | inactive | inactive | inactive | inactive | inactive | inactive | inactive | inactive |  | 
14 | Nc1nc2ccc(Cl)cc2c2nc(-c3ccco3)nn12 | inactive | inactive | inactive | inactive | inactive |  | inactive | inactive | inactive |  | 
15 | Nc1ccc2c3c(cccc13)C(=O)NC2=O | inactive | inactive | inactive |  | inactive | inactive | 25.1 µM (active) | inactive | inactive |  | 
16 | O=c1ccc2c(OCCCCc3ccccc3)c3ccoc3cc2o1 | inactive | inactive | inactive |  | inactive | inactive | inactive | inactive | inactive |  | 
17 | COc1ccccc1N1CCN(CCN(C(=O)c2ccc(F)cc2)c2ccccn2)CC1 | inactive | inactive | inactive | inactive | inactive | inactive | inactive | inactive | inactive |  | 
18 | COc1ccccc1N1CCN(CCCNc2c(C)c(=O)n(C)c(=O)n2C)CC1 | inactive | inactive | inactive | inactive | inactive | inactive | inactive | inactive | inactive |  | 
19 | N=C(N)c1ccccc1 | inactive | inactive | inactive |  | inactive | inactive | inactive | inactive | inactive |  | 
20 | Nc1nc2[nH]c(=O)cnc2c(=O)[nH]1 | inactive | inactive | inactive | inactive | inactive | inactive | inactive | inactive | inactive |  | 
21 | Cc1cccc(C(=O)NCN2CCN(c3ccccc3C#N)CC2)c1 | inactive | inactive |  | inactive | inactive | inactive | inactive | inactive | inactive |  | 
22 | CCC1(O)CC2CN(CCc3c([nH]c4ccccc34)[C@@](C(=O)OC)(c3cc4c(cc3OC)N(C=O)C3[C@]45CCN4CC=C[C@@](CC)([C@@H](OC(C)=O)[C@]3(O)C(=O)OC)[C@H]45)C2)C1 (stereo partly drawn) | inactive | inactive |  | inactive | inactive | inactive | inactive | inactive |  |  | 
23 | CCCCCCCCCCCCCCCCCCOC[C@H](COP(=O)([O-])OCC[N+](C)(C)C)OC | inactive | inactive | inactive | inactive | inactive | inactive | inactive | inactive |  |  | 
24 | CC#CCOC(=O)c1c(C)nc2sc3c(c2c1N)CCC(O)C3 (stereo not drawn) | inactive | inactive | inactive | inactive | inactive | inactive | inactive | inactive | inactive |  | 
25 | O=C(O)c1ccccc1Nc1ccccc1 | inactive | inactive |  | inactive | inactive | inactive | inactive | inactive | inactive |  | 
26 | C/C(=C\c1ccc(C(=O)O)cc1)c1ccc2c(c1)C(C)(C)CCC2(C)C | inactive | inactive | inactive |  | inactive | inactive | 31.6 µM (active) | inactive | inactive |  | 
27 | CCCCOC(=O)NS(=O)(=O)c1sc(CC(C)C)cc1-c1ccc(Cn2c(CC)nc3c(C)cc(C)nc32)cc1 | inactive | inactive |  |  | inactive |  | 56.2 µM (active) |  |  |  | 
28 | O=C(O)CCC/C=C\C[C@@H]1[C@@H](/C=C/[C@H](O)C2Cc3ccccc3C2)[C@@H](F)C[C@@H]1O | inactive |  |  |  | inactive | inactive | inactive | inactive |  |  | 
